Compound activity from PubChem BioAssay.
tim10-1 inh: growth inhibitors of tim10-1 mutant yeast | S. cerevisiae tim10-1 ts strain growth, BacTiter-Glo, 24 h | AID 463190 | inhibition, % at 20 µM | 2.2% of 330,000 active;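 active = inhibition of at least 40%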;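 note: mutant grown at 25 °C; 0% = DMSO wells with yeast and 100% = wells holding no yeast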
NALP1 yeast inh: NALP1 inhibition; inhibition, % at 10 µM; S. cerevisiae NALP1/ASC/caspase-1 growth, X-gal OD620, 72 h; 0.61% of 280,000 active; AID 2071; in the data active = inhibition mostly above about 24%, no sharp cut-off; inactive = mostly below about 32%
NLRP3 yeast inh: NALP3 inhibition in yeast; inhibition, % at 10 µM; AID 2825; Yeast reconstituted NLRP3/ASC/caspase-1, beta-gal luminescence, 24 h; 0.39% of 330,000 active;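 active = inhibition of 50% or more; inactive = inhibition below 50%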;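 note: plate controls were induced DMSO wells for no effect and uninduced yeast grown without galactose for full effect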
V-ATPase pHluor: regulators of yeast V-ATPase proton transport; AID 504577; 0.37% of 350,000 active; S. cerevisiae, pHLuorin cytosolic pH fluorescence; response, % at 10 µM; in the data active = response mostly above about 7.3%, no sharp cut-off; inactive = mostly below about 5.4%; note: actives read high
TIM10 inh: inhibits growth of TIM10 yeast strain; inhibition, % at 10 µM; S. cerevisiae TIM10 strain growth, BacTiter-Glo luminescence, 24 h; AID 463195; 1.4% of 330,000 active;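 active = inhibition of 40% or more at the single tested concentration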;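 note: wild-type TIM10 isogenic control strain grown at permissive 25 °C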
tim23-1 inh: growth inhibitors of tim23-1 mutant yeast; 1.3% of 330,000 active; inhibition, % at 20 µM; S. cerevisiae tim23-1 growth, BacTiter-Glo luminescence, 24 h;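 active = growth inhibition of the mutant yeast at or above 50%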;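 note: temperature-sensitive mutant grown at 25 °C; plate controls were DMSO-treated mutant yeast for no effect and medium wells lacking yeast for full effect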
TIM10 conf: TIM10 yeast growth inhibition, confirmed; shares compounds with TIM10 inh; S. cerevisiae tim10 strain growth, BacTiter-Glo luminescence, 24 h; AID 463215; 63% of 4,600 active; inhibition, % at 10 µM;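 active = inhibition of yeast growth at or above a set limit in either of two replicates at 10 µM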;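 note: this counterscreen used the strain with wild-type TIM10; 0% = yeast with DMSO and 100% = medium wells lacking yeast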
An asterisk follows results filed as active; · = no result shown. Rows were chosen to be rich in hits. Some 4.2% of all compounds tested hit in one or more screens of this group.

SMILES	tim10-1 inh	NALP1 yeast inh	NLRP3 yeast inh	V-ATPase pHluor	TIM10 inh	tim23-1 inh	TIM10 conf
CCCCCCCCCCOC(=O)Cn1c(COc2cccc(C)c2)[n+](C)c2ccccc21	28.4	8.1	24.4	-5.5	51.0*	6.9	34.3*
O=C(NC(=S)N(CCCCO)C1CCCCC1)c1sc2ccccc2c1Cl	21.7	13.0	14.0	1.8	42.6*	41.8	14.2
Cc1ccc(S(=O)(=O)N(C)C)cc1NC(=O)C(C)N(C)Cc1sccc1C (configuration not stated)	7.6	10.3	2.8	1.2	20.1	21.8	·
O=C(NN1CCOCC1)c1ccc(F)cc1	-1.6	11.8	15.0	1.7	3.4	3.6	·
CCOC(=O)C(C)CC(C)C(=O)N1CCOCCOCCN(C(=O)C(C)CC(C)C(=O)OCC)CCOCC1 (configuration not stated)	14.8	-16.9	-7.5	-3.9	15.5	0.9	·
S=c1[nH]nc(-c2ccc3ccccc3n2)n1-c1ccc2ncccc2c1	2.0	14.4	2.9	0.6	4.3	-10.1	·
COc1ccc(CC(=O)NCC2CCCN(Cc3ccc(OC(F)(F)F)cc3)C2)cc1 (configuration not stated)	-2.8	-0.1	33.5	1.1	98.5*	7.9	10.9
O=C(NNC(=O)c1cccnc1)NC12CC3CC(CC(C3)C1)C2	-1.3	21.1	-9.5	-1.9	10.1	-4.1	·
Cc1cc(C)nc(/N=C(\N)N2CCCCC2)n1	6.1	3.9	18.2	-2.0	-3.9	2.2	·
CCCCOC(=O)n1c(=S)oc2cc(Cl)ccc21	-53.8	2.8	17.4	3.3	74.2*	-155.2	-39.2
O=C1C=CCCC1	-15.9	·	-13.8	4.2	4.9	-17.4	·
Cc1ccc(NC(=O)C2CC(=O)N(C(C)C)C2)cc1C (configuration not stated)	-7.5	-8.7	16.9	-2.2	-5.4	-18.8	·
O=C1CCN(Cc2ccccc2)C=C1c1ccc(Cl)cc1	17.6	·	9.3	5.2	19.4	43.4	·
CCc1ccc(NCc2cc3c(C)nn(-c4ccccc4)c3[nH]c2=O)cc1	12.7	-6.5	13.3	3.7	10.2	13.8	·
O=C(NCc1cccs1)c1cccn2c(=O)c3sccc3nc12	-6.1	-25.0	4.4	-0.1	-12.3	-0.6	·
CCN(CC)CCNc1nc(-c2cccs2)c(CC(=O)O)s1	-12.0	10.2	11.1	-2.7	1.4	7.5	·
Cc1cc(C)cc(CC2CC(=O)N(c3ccc(Cl)cn3)C2=O)c1 (configuration not stated)	29.4	13.0	25.1	3.3	51.1*	48.5	23.0
COc1cc(NC(=O)c2nccnc2N)cc(C(=O)Nc2cccc(C(F)(F)F)c2)c1	11.7	·	17.6	0.4	5.7	19.2	·
COc1ccc(C(=O)NCC(=O)Nc2ccc(F)cc2)cc1OC	-6.0	7.0	0.1	-2.5	50.2*	-2.0	-2.6
CC(C)(C)n1nnnc1C(c1ccc(Cl)cc1)N1CCCc2ccccc21 (configuration not stated)	37.4	29.2	10.1	2.2	28.2	45.2	·
Cc1ccc(C(=O)Nc2ccc3c(c2)nc2n3CCSC2)cc1	25.8	18.0	18.8	0.1	63.2*	41.8	65.1*
COc1ccc(Oc2ccc(/C=C/C(=O)c3ccc(O)cc3)cc2[N+](=O)[O-])cc1	30.5	33.1	32.2	-0.8	43.6*	49.2	38.9*
NC(=O)COc1ccc(C(=O)/C=C2/C(=O)Nc3ccccc32)cc1	34.4	10.6	17.7	-1.3	34.8	29.9	·
CCCCOC(=O)CCn1c(=S)oc2ccccc21	10.5	13.9	22.3	1.8	9.7	25.2	·
O=C(c1ccccc1)c1cccc(NC(=O)c2ccco2)c1	35.9	2.3	37.3	-1.5	53.2*	42.1	60.5*
SMILES	tim10-1 inh	NALP1 yeast inh	NLRP3 yeast inh	V-ATPase pHluor	TIM10 inh	tim23-1 inh	TIM10 conf
CC(C)c1ccc(O)c(NC(=S)NC(=O)CCc2ccccc2)c1	-1.6	4.0	18.8	-1.6	-6.6	3.6	·
Cc1ccc(N(C(=O)Cn2nnc3ccccc32)C(C(=O)NC2CCCCC2)c2cn(C)nc2C)cc1 (configuration not stated)	2.8	-3.9	-15.4	1.3	2.3	-0.1	·
CCOC(=O)NC(NS(=O)(=O)c1ccccc1)(C(=O)OCC)C(F)(F)F (configuration not stated)	19.2	15.8	-14.0	0.3	16.8	17.0	·
CC(C)/C=C(/C(=O)c1ccc(Cl)cc1Cl)n1cncn1	20.1	8.8	16.1	0.0	41.8*	41.2	5.9
O=c1[nH]cnc2c1c(-c1ccccc1)cn2-c1ccc(Br)cc1	31.2	-0.4	-62.9	1.3	41.6*	43.3	38.0*
Cc1c(C(=O)N2CCN(S(=O)(=O)c3ccccc3)CC2)oc2ccccc12	37.8	·	-16.0	1.2	46.9*	46.0	32.3*
CC(C)(C)c1ccc(/C=C(\c2nc3ccccc3[nH]2)S(=O)(=O)c2ccccc2)cc1	25.6	·	26.7	0.3	47.3*	46.1	33.0*
Cc1cc(C(=O)CCl)c(C)n1Cc1ccco1	37.7	-16.4	-83.1	4.4	46.1*	34.4	33.9*
S=C(NCc1ccccc1)N1CCN(c2cccc(Cl)c2)CC1	26.3	-4.5	23.1	2.0	45.6*	44.8	15.0
CCC(C(=O)Nc1cccc(C(F)(F)F)c1)c1ccccc1 (configuration not stated)	38.9	-2.2	-5.4	-2.3	40.3*	28.6	47.0*
CC(C)C(c1nnnn1Cc1ccco1)N1CCN(c2nc3ccccc3s2)CC1 (configuration not stated)	27.6	7.1	7.9	2.7	44.5*	21.5	-25.0
Cc1ccc(-c2csc(N(CC3CCCO3)C(=O)c3ccco3)n2)cc1 (configuration not stated)	27.3	26.2	13.6	0.3	43.3*	5.0	42.3*
CC(Sc1nc(N)cc(=O)[nH]1)C(=O)Nc1cccc(Cl)c1 (configuration not stated)	-2.2	12.5	17.9	-1.0	-13.3	6.2	·
CCCCN1CC(=O)N2[C@H](c3ccc(Cl)cc3)[C@@H]3C(=O)N(CC)C(=O)[C@@H]3[C@]2(C)C1=O	-1.0	24.2	15.3	1.6	52.6*	-10.3	-7.4
CN(C)/C(=N\S(=O)(=O)c1ccccc1)c1ccc(F)cc1	-10.5	23.3	12.0	-0.4	61.5*	3.5	0.1
COc1ccc(-c2nc(C#N)c(N3CCc4ccccc4C3)o2)cc1OC	21.2	9.1	18.6	-2.3	13.5	31.1	·
O=C(Nc1ccc2c(c1)oc1ccccc12)c1ccc2c(c1)OCO2	3.3	13.4	12.0	2.8	40.3*	8.2	12.3
O=C(NCC1CCCO1)c1cc2ccccc2oc1=O (configuration not stated)	5.9	8.4	-15.2	0.1	95.2*	5.7	-6.4
COc1ccccc1N1CC(C)(C)C(=O)N(C(=O)c2ccc(C)cc2)C1=S	36.7	6.4	28.3	-1.1	42.6*	49.2	44.9*
Cc1cc(NC(=O)c2ccccc2)sc1C	37.6	22.6	38.6	-0.2	51.9*	44.0	42.3*
O=c1c(Cl)c(NCc2ccco2)cnn1C12CC3CC(CC(C3)C1)C2	-21.0	16.2	18.3	5.1	-11.5	31.3	·
